Experimental data reported in PubChem BioAssay (NCI).
Where “and” joins values, the source holds several entries; their conditions need not be identical. Identical values can stand only once. Compounds without any hit were thinned out: in the full panel of roughly 83,000, 20% have a hit.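 Results are percent growth after 48 hours of single-concentration exposure. 100 means growth as in untreated cells, lower positive values show inhibition; negative values down to -100 show cell death.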 Calls of active or inactive are those of the source. How the source made its calls: active means growth percent below 10; inactive means the rest.

Key:
Assay in all cases: NCI-60 one-dose screen, 48 h (100 = growth as untreated, 0 = no growth, -100 = all killed)
SK-MEL-2 melanoma = conditions: 10 µM
EKVX NSCLC = conditions: 10 µM
UO-31 renal = conditions: 10 µM
TK-10 renal = test system: TK-10 renal
ACHN renal = conditions: 10 µM
CAKI-1 renal = conditions: 10 µM
A498 renal = conditions: 10 µM
CCRF-CEM leukemia = conditions: 10 µM
MOLT-4 leukemia = conditions: 10 µM
SN12C renal = conditions: 10 µM

Measured: growth

CN(C)Cc1cc(C(C)(C)CC(C)(C)C)ccc1O
inactive: SK-MEL-2 melanoma 71.1% | EKVX NSCLC 98.4% | UO-31 renal 76.2% | TK-10 renal; 10 µM unless noted 99.8% | ACHN renal 82.4% | CAKI-1 renal 90.7% | A498 renal 116% | CCRF-CEM leukemia 99.6% | MOLT-4 leukemia 86.4%

Cc1ccc(C(=O)c2ccccc2)c(C)c1
inactive: SK-MEL-2 melanoma 108% | EKVX NSCLC 105% | SN12C renal 99.2% | TK-10 renal; 10 µM unless noted 109% | ACHN renal 103% | CAKI-1 renal 121% | A498 renal 104% | MOLT-4 leukemia 116%

c1csc(-c2cc(-c3cc(-c4cccs4)[nH]n3)n[nH]2)c1
inactive: SK-MEL-2 melanoma 132% | EKVX NSCLC 64.8% | SN12C renal 97.4% | TK-10 renal; 10 µM unless noted 162% | ACHN renal 92.7% | CAKI-1 renal 79.6% | A498 renal 139% | CCRF-CEM leukemia 66.1% | MOLT-4 leukemia 97.7%

CC(=O)C1CCCCC1
inactive: SK-MEL-2 melanoma 106% | SN12C renal 97.5% | UO-31 renal 92.8% | TK-10 renal; 10 µM unless noted 99.5% | ACHN renal 97.3% | CAKI-1 renal 90.8% | A498 renal 99.1%

CC1(C)S(=O)(=O)OCCOS1(=O)=O
inactive: SK-MEL-2 melanoma 115% | EKVX NSCLC 94.8% | SN12C renal 101% | TK-10 renal; 10 µM unless noted 93.2% | ACHN renal 106% | CAKI-1 renal 93.9% | A498 renal 101% | CCRF-CEM leukemia 78.8% | MOLT-4 leukemia 102%

CCCCCCCO
inactive: SK-MEL-2 melanoma 134% | SN12C renal 99.4% | UO-31 renal 82.1% | TK-10 renal; 10 µM unless noted 117% | ACHN renal 92.5% | CAKI-1 renal 110% | A498 renal 105% | CCRF-CEM leukemia 103% | MOLT-4 leukemia 96.4%

CCC(C#N)(CC)c1ccccc1
inactive: SK-MEL-2 melanoma 105% | EKVX NSCLC 105% | SN12C renal 98% | TK-10 renal; 10 µM unless noted 108% | ACHN renal 103% | CAKI-1 renal 113% | A498 renal 111% | CCRF-CEM leukemia 102% | MOLT-4 leukemia 107%

COc1ccccc1NC(=O)C1=C(C)NC(C)=C(C(=O)Nc2ccccc2OC)C1c1cccc([N+](=O)[O-])c1
inactive: SK-MEL-2 melanoma 79.6% | EKVX NSCLC 44.1% | SN12C renal 68.4% | TK-10 renal; 10 µM unless noted 97.4% | ACHN renal 54.6% | CAKI-1 renal 50.1% | A498 renal 128% | CCRF-CEM leukemia 64.5% | MOLT-4 leukemia 37.4%

CC(=O)c1sc2c(c1OC(=O)c1ccc(Cl)cc1Cl)c(=O)n(-c1ccccc1)c(=S)n2-c1ccccc1
active: SK-MEL-2 melanoma -43.9% | ACHN renal -18.2% | A498 renal -41.9% | CCRF-CEM leukemia -24.2% | MOLT-4 leukemia -11.4%
inactive: EKVX NSCLC 51.4% | SN12C renal 13.4% | CAKI-1 renal 13.5%

CCCCNC(=O)C(=O)NCCCC
inactive: SK-MEL-2 melanoma 123% | EKVX NSCLC 95.5% | SN12C renal 98.8% | TK-10 renal; 10 µM unless noted 96.4% | ACHN renal 110% | CAKI-1 renal 91.8% | A498 renal 114% | CCRF-CEM leukemia 101% | MOLT-4 leukemia 129%

CCCC(C)OCC(=O)O (centres undefined)
inactive: SK-MEL-2 melanoma 104% | SN12C renal 103% | UO-31 renal 86.6% | TK-10 renal; 10 µM unless noted 119% | ACHN renal 102% | CAKI-1 renal 97.5% | A498 renal 103% | CCRF-CEM leukemia 101% | MOLT-4 leukemia 95%

CC(C)=C(NC(=O)c1ccccc1)C(=O)O
inactive: SK-MEL-2 melanoma 98.3% | EKVX NSCLC 118% | UO-31 renal 101% | ACHN renal 106% | CAKI-1 renal 103% | A498 renal 90.5% | MOLT-4 leukemia 12.1%
active: CCRF-CEM leukemia 7.71%

Clc1ccc(-c2nnc(-c3cccc4ccccc34)o2)cc1
inactive: SK-MEL-2 melanoma 96.4% | EKVX NSCLC 34% | UO-31 renal 41.4% | TK-10 renal; 10 µM unless noted 95.3% | ACHN renal 90% | CAKI-1 renal 81.6% | MOLT-4 leukemia 104%

Cc1cc2ccccc2c(O)c1C#N
inactive: SK-MEL-2 melanoma 112% | EKVX NSCLC 108% | SN12C renal 95.3% | TK-10 renal; 10 µM unless noted 110% | ACHN renal 99.1% | CAKI-1 renal 115% | A498 renal 107% | CCRF-CEM leukemia 104% | MOLT-4 leukemia 108%

C#CC(C(C)C)N(CCO)CCCC (centres undefined)
inactive: SK-MEL-2 melanoma 111% | SN12C renal 102% | UO-31 renal 96.8% | TK-10 renal; 10 µM unless noted 107% | ACHN renal 100% | CAKI-1 renal 102% | A498 renal 88.8% | CCRF-CEM leukemia 95.6% | MOLT-4 leukemia 107%

CCCCCCCCOC(=O)c1ccccn1
inactive: SK-MEL-2 melanoma 103% | EKVX NSCLC 107% | SN12C renal 96.4% | TK-10 renal; 10 µM unless noted 102% | ACHN renal 103% | CAKI-1 renal 111% | A498 renal 104% | MOLT-4 leukemia 116%

CSc1[nH]c(=O)ncc1F
inactive: SK-MEL-2 melanoma 117% | EKVX NSCLC 101% | SN12C renal 101% | TK-10 renal; 10 µM unless noted 109% | ACHN renal 95% | CAKI-1 renal 91.5% | A498 renal 101% | CCRF-CEM leukemia 91.2% | MOLT-4 leukemia 117%

NC(CSC(c1ccccc1)(c1ccccc1)c1ccccc1)C(=O)O (centres undefined)
inactive: SN12C renal 53.6% | UO-31 renal 54.3% | TK-10 renal; 10 µM unless noted 59.3% | ACHN renal 57.5% | CAKI-1 renal 31% | A498 renal 48.5% | MOLT-4 leukemia 38.4%
active: SK-MEL-2 melanoma -15.7% | CCRF-CEM leukemia 9.95%

Cc1ccc(C(=O)NC2c3ccccc3Oc3ccccc32)cc1
inactive: SK-MEL-2 melanoma 66.4% | EKVX NSCLC 64.6% | UO-31 renal 34.4% | TK-10 renal; 10 µM unless noted 54.4% | ACHN renal 40% | CAKI-1 renal 64.9% | A498 renal 43.5% | CCRF-CEM leukemia 56.7% | MOLT-4 leukemia 45.5%

COc1cc2c3cc1Oc1c(OC)c(OC)cc4c1C(Cc1ccc(O)c(c1)Oc1ccc(cc1)CC3N(C)CC2)N(C)CC4 (centres undefined)
inactive: SN12C renal 16.9% | ACHN renal 18.9% | A498 renal 21.4%
active: SK-MEL-2 melanoma -16% | UO-31 renal 2.84% | TK-10 renal; 10 µM 4.81% | CCRF-CEM leukemia 2.18% | MOLT-4 leukemia -3.59%
96% (inactive) and -100% (active): TK-10 renal; 100 µM

COc1ccccc1C1OC2=Nc3cc(C)c(C)cc3NC2C1=O (centres undefined)
inactive: SK-MEL-2 melanoma 105% | EKVX NSCLC 83.9% | SN12C renal 81.2% | TK-10 renal; 10 µM unless noted 55.1% | ACHN renal 16.5% | CAKI-1 renal 60.3% | CCRF-CEM leukemia 86.8% | MOLT-4 leukemia 97.8%

N#CSc1cc(S(N)(=O)=O)ccc1N
inactive: SK-MEL-2 melanoma 104% | EKVX NSCLC 115% | SN12C renal 101% | TK-10 renal; 10 µM unless noted 106% | ACHN renal 112% | CAKI-1 renal 124% | A498 renal 118% | MOLT-4 leukemia 84.5%

CC(=O)CC(=O)N(C)C
inactive: SK-MEL-2 melanoma 106% | EKVX NSCLC 93.5% | SN12C renal 97% | TK-10 renal; 10 µM unless noted 98.4% | ACHN renal 103% | CAKI-1 renal 88.3% | A498 renal 102% | CCRF-CEM leukemia 73.7% | MOLT-4 leukemia 120%

Nc1nc2c(c(-c3nc(N)nc4c3CCc3ccccc3-4)n1)CCc1ccccc1-2
inactive: SK-MEL-2 melanoma 134% | EKVX NSCLC 89.9% | SN12C renal 102% | TK-10 renal; 10 µM unless noted 131% | ACHN renal 95.1% | CAKI-1 renal 76.9% | A498 renal 125% | CCRF-CEM leukemia 107% | MOLT-4 leukemia 115%

O=[N+]([O-])c1ccc(-c2noc(-c3cccs3)n2)cc1
inactive: SK-MEL-2 melanoma 106% | EKVX NSCLC 66.1% | SN12C renal 83.5% | ACHN renal 60.2% | CAKI-1 renal 77.8% | A498 renal 88.6% | CCRF-CEM leukemia 93.6% | MOLT-4 leukemia 81.5%

CC(C)OC(C(=O)O)c1ccccc1 (centres undefined)
inactive: SK-MEL-2 melanoma 110% | EKVX NSCLC 108% | SN12C renal 93.5% | TK-10 renal; 10 µM unless noted 98.4% | ACHN renal 97.2% | CAKI-1 renal 101% | A498 renal 107% | CCRF-CEM leukemia 91.9% | MOLT-4 leukemia 125%

O=C(O)CCC(NC(=O)OCc1ccccc1)C(=O)O (centres undefined)
inactive: SK-MEL-2 melanoma 105% | SN12C renal 100% | UO-31 renal 94.9% | TK-10 renal; 10 µM unless noted 93.1% | ACHN renal 111% | CAKI-1 renal 101% | A498 renal 106% | CCRF-CEM leukemia 101% | MOLT-4 leukemia 105%

OCCN1CCOCC1
inactive: SK-MEL-2 melanoma 107% | EKVX NSCLC 116% | SN12C renal 97.5% | TK-10 renal; 10 µM unless noted 106% | ACHN renal 101% | CAKI-1 renal 132% | A498 renal 106% | CCRF-CEM leukemia 108% | MOLT-4 leukemia 104%

Cc1cc2nc(CC(=O)c3ccccc3)c(=O)[nH]c2cc1C
inactive: SK-MEL-2 melanoma 102% | EKVX NSCLC 55.5% | SN12C renal 93.8% | TK-10 renal; 10 µM unless noted 149% | ACHN renal 93.8% | CAKI-1 renal 76.2% | A498 renal 127% | CCRF-CEM leukemia 88.5% | MOLT-4 leukemia 89%

COC(=O)/C=C/C(=O)NC(N)=O
inactive: SK-MEL-2 melanoma 85.2% | SN12C renal 101% | UO-31 renal 91.5% | TK-10 renal; 10 µM unless noted 102% | ACHN renal 99.4% | CAKI-1 renal 99.2% | A498 renal 98.6% | MOLT-4 leukemia 100%

Cc1ncc(C#N)c(N)n1
inactive: SK-MEL-2 melanoma 106% | SN12C renal 103% | UO-31 renal 85.7% | TK-10 renal; 10 µM unless noted 109% | ACHN renal 121% | CAKI-1 renal 92.9% | A498 renal 87.1% | CCRF-CEM leukemia 126% | MOLT-4 leukemia 102%

C=C[Si](OC(C)=O)(OC(C)=O)OC(C)=O
inactive: SK-MEL-2 melanoma 109% | SN12C renal 110% | UO-31 renal 79.3% | TK-10 renal; 10 µM unless noted 105% | ACHN renal 97.3% | CAKI-1 renal 96.4% | A498 renal 94.2% | CCRF-CEM leukemia 88% | MOLT-4 leukemia 98.3%

O=P(O)(O)OCC(O)CO (centres undefined)
inactive: SK-MEL-2 melanoma 117% | SN12C renal 98.5% | UO-31 renal 98.7% | TK-10 renal; 10 µM unless noted 110% | ACHN renal 101% | CAKI-1 renal 104% | A498 renal 108% | CCRF-CEM leukemia 100% | MOLT-4 leukemia 103%

NCCCN
inactive: SK-MEL-2 melanoma 122% | SN12C renal 101% | UO-31 renal 92.6% | TK-10 renal; 10 µM unless noted 107% | ACHN renal 103% | CAKI-1 renal 98.3% | A498 renal 114% | CCRF-CEM leukemia 101% | MOLT-4 leukemia 112%
